From PubChem BioAssay (NCI)
About 83,000 compounds went through this panel and 20% of them were active in at least one assay; those are over-represented in the sample as a whole.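 In brief: 96-well plates, 48 h treatment, single concentration, percent growth endpoint.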 Unmarked numbers belong to inactive results. Calls of active or inactive are those of the source.

system: IGROV1 ovarian; assay: NCI-60 one-dose screen, 48 h (100 = growth as untreated, 0 = no growth, -100 = all killed); details: 10 µM unless noted
Method: Growth inhibition of the IGROV1 human tumor cell line is measured as a screen for anti-cancer activity. Cells are grown in 96 well plates and exposed to the test compound for 48 hours. Compounds are tested at a single concentration, which is 10^-5 M for most compounds. The reported endpoint is percent growth (GI% or GIPRCNT), where numbers from 0 - 100% represent growth inhibition, and numbers from -100% - 0 represent cell death. For example, a value of 40 represents 60% growth inhibition. A value of 0 means no net growth occurred over the course of the experiment. A value of -40 indicates 40% of cells at the beginning of the experiment died by the end of the experiment. A value of -100 means all cells are dead at the end of the experiment.
NCI-60 Human Tumor Cell Lines Screen was performed using the standard one-dose NCI protocol, which is described in more detail at https://dtp.cancer.gov/discovery_development/nci-60/default.htm.
Compounds with GIPRCNT values below 10 were considered active. Activity score was based on GIPRCNT using the following formula: […]
Score is 0 for GIPRCNT values of 100 or above, 50 for GIPRCNT values of 0, and 100 for GIPRCNT values of -100.

Row | SMILES | growth
1 | COc1cc(-c2cc(-c3nc4ccc(F)cc4[nH]3)[nH]n2)cc(OC)c1OC | 43.6%
2 | c1csc(-c2nc(-c3cc4ccccc4c(N4CCOCC4)n3)cs2)c1 | 86.3%
3 | Cc1cc(N(CCCNc2ccnc3cc(Cl)ccc23)Cc2ccco2)nc(Cl)n1 | 51.8%
4 | Nc1c2c(nc3ccc(Cl)cc13)CC(c1ccc(O)cc1)CC2=O (stereo not given) | 49.3%
5 | O=C(NC1=CC(=O)c2ccccc2C1=O)c1ccccc1 | -30.1% (active)
6 | CC(=O)NC1=C(C#N)C(c2ccccc2Cl)c2c(ccc3ccccc23)O1 (stereo not given) | 46.1%
7 | COc1cccc(-c2nn(-c3ccccc3)cc2-c2ccnc(NCCNS(=O)(=O)c3ccccc3)c2)c1 | 33.6%
8 | Cn1cccc1/C=C1/SC(=S)N(CCc2ccc(O)cc2)C1=O | 45.7%
9 | C/C(=C(/c1ccccc1)c1ccc(N2C(=O)c3cccc4c(NCc5ccccc5)ccc(c34)C2=O)cc1)c1ccccc1 | 94.8%
10 | Cc1cc(Cl)c2c(N(C)C)cccc2n1 | 88.2%
11 | N=C(N)c1ccc(-c2ccc(-c3cc(F)cc(F)c3)o2)nc1 | 88.6%
12 | N#C/C(=C\c1ccc(-c2ccc(F)cc2)o1)c1nc(-c2ccco2)cs1 | 60%
13 | Cn1c(=O)c2c(nc(Br)n2CC(=O)Nc2ccc(F)cc2)n(C)c1=O | 107%
14 | C=C1C(=O)O[C@H]2[C@H]1CC/C(Cn1cc(-c3ccc(F)cc3)nn1)=C\CC[C@@]1(C)O[C@@H]21 | -40.3% (active)
15 | C#CCn1c(C)cc(C)c(C#N)c1=O | 103%
16 | Nc1nc(N)c2nc3c(nc2n1)CCCCCCCCCC3 | 37.1%
17 | O=[N+]([O-])c1cccc(/C=N\Nc2ccccc2)c1 | 60.1%
18 | C=C(C)[C@@H]1CC[C@]2(C)[C@H](CC=C3[C@@H]4CC(C)(C)CC[C@]4(C(=O)OC)CC[C@]32C)[C@@]1(C)CC/C(N)=N/O | 80.2%
19 | COc1cc2[nH]c(C(=O)c3cc(OC)c(OC)c(OC)c3)c(N)c2cc1C#CC1CC1 | 42.1%
20 | Nc1c(C(=O)Nc2cccc(Cl)c2)sc2ncc(Cl)cc12 | 79.5%

Row | SMILES | growth
21 | C/C(=N\Nc1cc(C)c2ccccc2n1)c1ccccn1 | -26.7% (active)
22 | COc1ccc(/C=C/C(=O)c2ccc([N+](=O)[O-])cc2)cc1 | 105%
23 | COc1ccc2c(c1)c(-c1nc(-c3c[nH]c4ncccc34)cs1)cn2CCNC(=O)OC(C)(C)C | 61.1%
24 | CC1(C)c2ccccc2C(=O)C1(Br)Cc1ccccc1 (stereo not given) | 92.5%
25 | C=CC(=O)N[C@H](Cc1ccc(-c2cc(Cl)cc(Cl)c2)cc1)[C@H](O)[C@@H](O)C(=O)O | 96.7%
26 | Cc1cc(C)c(NC(=O)c2sc3nc4c(cc3c2N)CCCC4)c(C)c1 | 62.5%
27 | CC1(C)C(=O)/C(=C\c2ccccn2)C[C@]2(C)[C@H]3CC[C@@H]4[C@@H](C(=O)/C=C/c5ccccn5)CC[C@@]4(C)[C@]3(C)CC[C@@H]12 | -52% (active)
28 | CNC(=O)c1cc(Oc2ccc3nc(NC(=O)Nc4ccc(Cl)cc4)sc3c2)ccn1 | 83.6%
29 | Clc1ccc2c(NCCNc3nc(-c4ccccc4)cc(-c4ccccc4)n3)ccnc2c1 | -83.1% (active)
30 | COc1ccc2[nH]c(-c3ccc(Cl)cc3)cc(=O)c2c1 | 102%
31 | C=C(C)[C@@H]1CC[C@]2(C(=O)O)CC[C@]3(C)[C@H](CC[C@@H]4[C@@]5(C)C/C(=C/c6ccc(OC)cc6)C(=O)C(C)(C)[C@@H]5CC[C@]43C)[C@@H]12 | 23.8%
32 | CC(CNc1nc(Nc2ccc(Cl)c(Cl)c2)nc(C(Cl)(Cl)Cl)n1)N(C)C (stereo not given) | -5.99% (active)
33 | NC1(N)C=CC2=C(C=C1)C1(N)C3=C(C=CC(N)(N)C=C3)N2C2(N)C3=C(C=CC(N)(N)C=C3)N1C1=C2C=CC(N)(N)C=C1 | 94.8%
34 | CCSc1sc(-c2ccc(C)cc2)nc1[P+](c1ccccc1)(c1ccccc1)c1ccccc1 | -8.55% (active)
35 | O=C(Nc1ccc(/C=C2\SC(=O)N(Cc3ccc(OC(F)(F)F)cc3)C2=O)cc1)c1ccc(Cl)c([N+](=O)[O-])c1 | 79.9%
36 | Cc1csc(-c2ccc3c(c2)COC3(CCCN(C)C)c2ccc(F)cc2)c1 (stereo not given) | 17.2%
37 | Cc1cc(C)n(Cc2cc(C(C)(C)C)cc(C(C)(C)C)c2)c(=O)c1C#N | 96.8%
38 | O=S(=O)(NCCNc1cc(-c2cn(-c3ccccc3)nc2-c2cccc(O)c2)ccn1)c1ccc(Br)cc1 | 49.6%
39 | Cn1cc(-c2csc(-c3cn(CCNC(=O)OC(C)(C)C)c4ccccc34)n2)c2cccnc21 | 64.7%
40 | O=S(=O)(NCCNc1cc(-c2cn(-c3ccccc3)nc2-c2cccc(O)c2)ccn1)c1cccc(F)c1 | 43.5%
